Structures are written as SMILES. Among all 66,000 compounds or so, about 960 (1.5%) showed an effect of 50% or more. The full list was thinned out, with strong results kept by preference.

This test concerns Trypanosoma brucei. The test can be described thus: Trypanosoma brucei 72 hour study. The format is functional, organism-based. Also on record: scale not given: in the data most compounds retested in dose-response had high values.

On to `CCCC(=O)N(CCCN1CCOCC1)c1nc2c(C)c(C)ccc2s1.Cl`, for which the “Percent Effect” value (30.3 µM, […]) was 27.33%.
On the same count and under the same terms, then `Cc1cc(C)c2cc(CNCC3CCCO3)c3nn(C)c(=O)n3c2c1` (centres undefined), with 73.49%; and `Cc1cc(C(F)(F)F)nn1CC(C)C(=O)Nc1ccccn1` (centres undefined), with 13.6%.
In the case of `CC(C)N1CCO[C@@H]2CN(C(=O)Cc3cccs3)CC[C@@H]2C1.O=C(O)C(F)(F)F`, the “Percent Effect” value (30.3 µM, […]) is recorded as -84.63%.
For the compound `COc1ccc(CN2CCc3nnc(COCCN(C)C)n3CC2)cc1.O=C(O)C(F)(F)F.O=C(O)C(F)(F)F`, the “Percent Effect” value (30.3 µM, […]) is given as -2.661%.
Consider `COc1ccc(Cn2c(C3CCNCC3)cc3cccnc32)cc1.Cl`, for which the “Percent Effect” value (30.3 µM, […]) was 99.58%.
Still for that read-out and setting: then `O=C(COc1ccccc1F)N1CCCCC1c1ccn2ccnc2n1` (centres undefined), with -11.94%.
For the compound `Cn1cc(CN2C[C@@H]3COC[C@H](C(=O)Nc4cccnc4)[C@@H]3C2)cn1.O=C(O)C(F)(F)F.O=C(O)C(F)(F)F`, the “Percent Effect” value (30 µM, 30.03 µM) is -8.066%.
Regarding `CCCN1CCC(NC(=O)Nc2ccc(OC)c(OC)c2)CC1`, the “Percent Effect” value (30.3 µM, […]) was found to be -0.7678%.
`O=C(O)C(F)(F)F.O=C(c1ccco1)N1CC[C@@H]2O[C@H](COCCN3CCCC3)CC[C@@H]21`: the “Percent Effect” value (30 µM, 30.03 µM) is 43.22%.
`CN(C)c1ncc(C(=O)N2C[C@H]3C[C@H](Oc4ccccc4)C[C@H]3C2)cn1`: the “Percent Effect” value (30.3 µM, […]) is listed as 8.214%.
The same measure, in the same setting: the value for `Cc1cc(C2CCCN2Cc2ccn(C)c(=O)c2)on1` (centres undefined) was 6.831%; that for `CCN(CC1CCOC1)C(=O)c1ccc(N2CCOCC2)c(F)c1` (centres undefined) was -9.543%; that for `CN(C)CC1(O)CCN(S(=O)(=O)c2cccc(F)c2)C1` (centres undefined) was -12.71%.
As to `CC(C)CCN(CCC(C)C)Cc1nc2c(cnn2C)c(=O)[nH]1`, the “Percent Effect” value (30.3 µM, […]) is given as 99.67%.
Regarding `CNC(=O)CN1CC[C@H]2CN(C(=O)c3ccccc3C)C[C@H]2C1.O=C(O)C(F)(F)F`, the “Percent Effect” value (30.3 µM, […]) was -31.13%.
Turning to `Cc1nc(-c2ccc(F)cc2)cc(C2CCNCC2)n1`, the “Percent Effect” value (30.3 µM, […]) came to -5.19%.
`CCc1[nH]c2c(CNc3nccc(N)n3)cc(F)cc2c1C`: for the setting “30 µM, 30.03 µM”, the “Percent Effect” value was 24.46%.
Consider `COc1ccc(F)cc1-c1ccccc1CC1CNCCNC1=O.Cl` (centres undefined), for which the “Percent Effect” value (30.3 µM, […]) is reported as -18.15%.
The same measure, in the same setting: the value for `Cl.c1nnc(Nc2cncc(C3CCCN3)n2)s1` (centres undefined) was -8.347%; that for `COc1ccccc1CC1CCCN(CC(=O)NC2CC2)C1` (centres undefined) was 6.426%.
As for `CS(=O)(=O)NCc1cncc2c1CCN(C(=O)N1CCCC1)C2.Cl`, for the setting “30.3 µM, […]”, the “Percent Effect” value was found to be -11.25%.
Regarding `CC(C)Cn1cncc1-c1nc2c([nH]1)CCCNC2=O`, the “Percent Effect” value (30 µM, 30.03 µM) is reported as -24.09%.
Same read-out and setting: then `CC(=O)NCc1nc(CCOc2ccc(Cl)cc2)no1`, with -81.13%.
Regarding `CCn1nnc2c1C(COCC(=O)N(C)C)CN(Cc1ccco1)C2.O=C(O)C(F)(F)F` (centres undefined), the “Percent Effect” value (30.3 µM, […]) is listed as -38.68%.
Same read-out and setting: the value for `COc1cccc(-c2cc(NCC(=O)O)nc3[nH]ccc23)n1` was -16.38%; that for `O=C(O)C(F)(F)F.O=C(O)C(F)(F)F.c1cncc(N2CCCC3(CCN(CCN4CCCC4)CC3)C2)c1` was -7.746%.
The same measure, in the same setting: the value for `CCCNC(=O)c1nn(CC)cc1NC(=O)c1cn(C)nc1C` was 26.24%; that for `Cc1ccccc1SC1CCN(C(=O)C2CNC(=O)N2)CC1` (centres undefined) was -1.493%; that for `COc1cccc(-c2cc(NCCO)nc3[nH]ccc23)n1` was -6.078%.
Consider `Cc1cccc(CN2CCC3(CC2)NC(=O)C[C@H]3c2cnn(C)c2)n1.O=C(O)C(F)(F)F`, for which the “Percent Effect” value (30.3 µM, […]) is given as -5.843%.
Same read-out and setting: the value for `CC(=O)N1CCC(N2CCC(c3nc(C)cc(C)n3)C2)CC1.O=CO` (centres undefined) was -13.11%; that for `Cn1nc(CN2CCCN(C3CCCC3)CC2)c2c(Cl)cccc21` was 100.6%; that for `CCS(=O)(=O)N1CCCC(Cc2cnccn2)C1` (centres undefined) was -26.51%.
Still for that read-out and setting: the value for `COC(=O)c1ccc(N2CCN(C(=O)c3cnc(C)cn3)C(C)C2)cc1` (centres undefined) was 8.397%; that for `Cc1cccc(C2(O)CCN(Cc3ccccc3N3CCCC3)CC2)c1` was 93.6%.
Regarding `Cl.c1cnc(Nc2cncc(C3CCCN3)n2)cn1` (centres undefined), the “Percent Effect” value (30.3 µM, […]) is 99.3%.
For `CN(Cc1ccncc1)C1COC2(CCN(Cc3ccsc3)CC2)C1.O=C(O)C(F)(F)F.O=C(O)C(F)(F)F.O=C(O)C(F)(F)F` (centres undefined), for the setting “30 µM, 30.03 µM”, the “Percent Effect” value came to 11.15%.
In the case of `O=C(CC1CCCC1)N1C[C@H](OCc2ccncc2)[C@H]2OCCC[C@H]21.O=C(O)C(F)(F)F`, under “30 µM, 30.03 µM”, the “Percent Effect” value is -16.6%.
Consider `CN1CCN(C(=O)[C@H]2C[C@H]3[C@H](CCN3Cc3cccs3)O2)CC1.O=C(O)C(F)(F)F.O=C(O)C(F)(F)F`, for which, for the setting “30.3 µM, […]”, the “Percent Effect” value was -15.62%.
Still for that read-out and setting: the value for `CN(C)C[C@@H]1CCC[C@@H]2CN(c3nccc(C(F)(F)F)n3)C[C@@H]21.O=C(O)C(F)(F)F` was 99.5%.
For the compound `O=C(c1ccc(F)cc1)N1C[C@@H]2CN(c3ncccn3)C[C@@H]2C1`, the “Percent Effect” value (30.3 µM, […]) turned out to be -32.62%.
As to `COc1cc(C(=O)N2CCCC(c3cc(C)[nH]n3)C2)cc(OC)c1C` (centres undefined), the “Percent Effect” value (30.3 µM, […]) was -7.766%.
Same read-out and setting: the value for `O=C(c1cc2cc(I)ccc2[nH]1)N1CCC(Nc2cccnn2)CC1` was 85.16%; that for `O=C(O)C(F)(F)F.O=C(c1cscn1)N1CCCC2(CCN2Cc2cccc(F)c2)C1` (centres undefined) was 27.36%; that for `Cc1cc(C(F)(F)F)nn1CC(C)C(=O)Nc1cccnc1` (centres undefined) was -4.531%.
Turning to `Cc1n[nH]cc1CNC1(c2ccc(Br)cc2)CC1`, the “Percent Effect” value (30.3 µM, […]) is listed as -166.2%.
In the case of `Cc1ccc(N2CCCC(c3[nH]ncc3Cc3ccccc3)C2)nn1` (centres undefined), for the setting “30 µM, 30.03 µM”, the “Percent Effect” value is 42.86%.
On to `Nc1ncc(-c2ccc(NC(=O)[C@@H]3CCCCN3)cc2)cn1`, for which the “Percent Effect” value (30.3 µM, […]) is on record as 8.453%.
Regarding `CN(C)c1ncc(C2Nc3ccccc3C3=NCCCN32)cn1.Cl` (centres undefined), the “Percent Effect” value (30.3 µM, […]) turned out to be -6.507%.
On the same count and under the same terms, the value for `COc1cc(CN[C@@H]2COC[C@H]2Cc2cc(C)no2)cc(OC)c1.O=C(O)CC(O)(CC(=O)O)C(=O)O` was 16.22%.
With `C1CC(NCC2CC2)CN(Cc2noc(C3CC3)n2)C1` (centres undefined), under “30.3 µM, […]”, the “Percent Effect” value is -4.666%.
On the same count and under the same terms, then `COc1cccc(N2CCN(CC(O)c3cc(C)sc3C)CC2)c1` (centres undefined), with 80.96%.
Regarding `CCO[C@H]1CO[C@@]2(CCCN(S(=O)(=O)c3cccnc3)C2)C1.O=C(O)C(F)(F)F`, for the setting “30 µM, 30.03 µM”, the “Percent Effect” value is 23.98%.
As for `O=C(NCC1CC1)[C@@H]1CC[C@@H]2[C@@H](CCN2Cc2ccco2)O1.O=C(O)C(F)(F)F`, the “Percent Effect” value (30.3 µM, […]) amounted to -31.37%.
Still for that read-out and setting: the value for `CC(C)CNc1cc(-c2c[nH]nc2C2CCN(C(=O)C3CC3)C2)ccn1` (centres undefined) was 100.1%; that for `CO[C@@H]1CCN(c2nnc(C)s2)C[C@@H]1Cc1cccc(C)c1.O=C(O)C(F)(F)F` was -8.568%.
Regarding `COc1ccc(-c2cc(C3CCNCC3)nc(C)n2)cc1.Cl`, under “30.3 µM, […]”, the “Percent Effect” value is 0.4357%.
As to `O=C(O)c1cc(-c2ccoc2)cc(S(=O)(=O)NC2CC2)c1`, the “Percent Effect” value (30 µM, 30.03 µM) is listed as 27.37%.
On the same count and under the same terms, the value for `Cc1nn(C)c2ncnc(N3CCC(O)(CN4CCCC4)CC3)c12` was 57.4%; that for `Cc1c(CN2CC[C@@H](N3CCC(O)CC3)[C@H](O)C2)[nH]c2ccc(Cl)cc12` was -14.51%.
Still for that read-out and setting: then `CN(CCN1CCOCC1)C(=O)CCc1cccc(Cl)c1`, with 2.26%.
For `Cc1ccoc1-c1nnc(CNC2CCCN(c3cccnn3)C2)o1` (centres undefined), for the setting “30.3 µM, […]”, the “Percent Effect” value is recorded as 3.988%.
On the same count and under the same terms, the value for `COc1cccc(CN2CCC(O)(c3ccc(C)cn3)CC2)c1OC` was -256.8%; that for `Cc1ccsc1CN1CCC(n2cc(C(O)c3ccccc3)nn2)CC1` (centres undefined) was -15.95%; that for `CC1(C(=O)N2CCOCC2)CNCCO1.Cl` (centres undefined) was -3.709%.
Same read-out and setting: then `O=C(NCCc1ccn(-c2ccc(F)cc2)n1)C1CCCO1` (centres undefined), with 99.62%; and `Cc1ccc(CNC2CCCc3c2cnn3Cc2ccccc2)s1.Cl` (centres undefined), with 15.28%; and `Cc1cc(F)cc2c(N3CCS(=O)(=O)CC3)c(C#N)cnc12`, with 6.61%.
Consider `CCC1CN(C)c2ccccc2CN1C(=O)CCn1cncn1` (centres undefined), for which, under “30 µM, 30.03 µM”, the “Percent Effect” value is 12.6%.
Same read-out and setting: the value for `CC(C)(C)SCC(=O)NCCc1csc(N2CCCC2)n1` was -0.8864%; that for `Cc1cc(C(F)(F)F)nc(CCNC(C)Cn2ccnc2)n1` (centres undefined) was -48.3%; that for `Cc1occc1C(=O)N1CCn2c(COCC3CC3)cnc2C1C` (centres undefined) was 51.37%.
`CN1CCc2c(C#N)c(NCc3cccnc3)n3cnnc3c2C1.Cl`: where the note is “30 µM, 30.03 µM”, the “Percent Effect” value is -8.696%.
With `COc1cc(-c2nc3c([nH]2)CCCNC3=O)ccc1O`, the “Percent Effect” value (30 µM, 30.03 µM) is listed as 4.773%.
The same measure, in the same setting: then `CNC(=O)NCC(CO)Cc1cccc(OC(F)(F)F)c1` (centres undefined), with -27.06%.
Still for that read-out and setting: then `NCC(CO)Cc1ccc(OC(F)(F)F)cc1` (centres undefined), with -40.47%.
Turning to `NCC(CO)Cc1cccc(OC(F)(F)F)c1` (centres undefined), under “30 µM, 30.03 µM”, the “Percent Effect” value came out at 97.23%.
In the case of `CN1CCN(C(=O)c2n[nH]c3c2CN(C2CCOCC2)CC3)CC1.O=C(O)C(F)(F)F.O=C(O)C(F)(F)F.O=C(O)C(F)(F)F`, the “Percent Effect” value (30.3 µM, […]) is reported as -12.86%.
Turning to `Cc1cnn(C2CCCN(C(=O)c3cc4nc(C)ccc4o3)C2)c1` (centres undefined), the “Percent Effect” value (30.3 µM, […]) is recorded as 0.9394%.
In the case of `CCN1CC2(CC1=O)CN(Cc1ccc(C)o1)CCN(C(=O)C(C)C)C2.O=C(O)C(F)(F)F` (centres undefined), the “Percent Effect” value (30 µM, 30.03 µM) is recorded as -2.917%.
As for `COCCN1CCN(Cc2c(C3CCNCC3)[nH]c3ncccc23)CC1.Cl`, for the setting “30.3 µM, […]”, the “Percent Effect” value is recorded as 1.283%.
For `Cc1noc(C)c1C(=O)NCc1ccc(N2CCC(C)CC2)nc1`, the “Percent Effect” value by setting is: (10 µM) -31.9%; (30.3 µM, […]) 4.367%.

(Values after ChEMBL document CHEMBL3988442, “University of Dundee, Small-Polar-MMV Screening Library” (2021).)
